“And” between values parts separate entries of the source, which are not always exact repeats. Equal values may be shown once. The source holds several records for some structures; these can differ, active in one and inactive in another. The source made the active and inactive calls. Rule for the calls: active = hit-call score of the fitted dose curve at least 0.9, where 1 is the maximum; inactive = score below 0.9.
How the values were obtained:
[1] = read-out: Human Leukocyte Antigen - DR isotype (HLADR), HLA-DRA (gene 3122); test: BSK_BE3C_HLADR: BioMAP Diversity Plus: BE3C Assay for Human Leukocyte Antigen - DR isotype (HLADR) Biomarker Activity (AID 2283032); conditions: primary human bronchial epithelial cells; actives raise or lower the signal
Outline: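 Signal came from an ELISA for HLA-DR in human bronchial epithelial primary cells harvested 24 h after treatment; gain- and loss-of-signal fitting used DMSO controls as reference.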

[2] = read-out: Vascular cell adhesion molecule 1 (VCAM1), VCAM1 (gene 7412); test: BSK_4H_VCAM1: BioMAP Diversity Plus: 4H Assay for Vascular cell adhesion molecule 1 (VCAM1) Biomarker Activity (AID 2283033); conditions: primary human endothelial cells (HUVEC); actives raise or lower the signal
Outline: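 Endpoint derived from bidirectional fitting against DMSO controls of VCAM-1 ELISA signal in umbilical vein endothelial cells sampled at 24 h following treatment.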

[3] = read-out: Interferon-gamma inducible Protein 10 (IP10), CXCL10 (gene 3627); test: BSK_BE3C_IP10: BioMAP Diversity Plus: BE3C Assay for Interferon-gamma inducible Protein 10 (IP10) Biomarker Activity (AID 2283034); conditions: primary human bronchial epithelial cells; actives raise or lower the signal
Outline: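 Using primary human bronchial epithelial cultures, the assay captures IP-10 by ELISA one day (24 h) after exposure. Parallel SRB staining of total protein flags overt cytotoxicity. Fits run bidirectionally relative to DMSO.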

[4] = read-out: Monokine induced gamma interferon (MIG), CXCL9 (gene 4283); test: BSK_BE3C_MIG: BioMAP Diversity Plus: BE3C Assay for Monokine induced gamma interferon (MIG) Biomarker Activity (AID 2283035); conditions: primary human bronchial epithelial cells; actives raise or lower the signal
Outline: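 MIG level was determined by ELISA after 24 h chemical treatment of primary human bronchial epithelial cells. Values were fitted bidirectionally with DMSO as the negative control and activity baseline.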

[5] = read-out: Transforming growth factor beta 1 (TGFb1), TGFB1 (gene 7040); test: BSK_BE3C_TGFb1: BioMAP Diversity Plus: BE3C Assay for Transforming growth factor beta 1 (TGFb1) Biomarker Activity (AID 2283036); conditions: primary human bronchial epithelial cells; actives raise or lower the signal
Outline: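 In this human primary bronchial epithelial system, an ELISA quantified TGF-b1 one day after dosing. Endpoint changes in either direction were fitted relative to DMSO.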

[6] = read-out: Plasminogen activator inhibitor-1 (PAI1), SERPINE1 (gene 5054); test: BSK_BE3C_PAI1: BioMAP Diversity Plus: BE3C Assay for Plasminogen activator inhibitor-1 (PAI1) Biomarker Activity (AID 2283037); conditions: primary human bronchial epithelial cells; actives raise or lower the signal
Outline: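 PAI-1 biomarker levels in treated human bronchial epithelial cells are determined by ELISA at 24 h. Both increases and decreases relative to DMSO are fitted.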

[7] = read-out: urokinase plasminogen activator (uPA), PLAU (gene 5328); test: BSK_BE3C_uPA: BioMAP Diversity Plus: BE3C Assay for urokinase plasminogen activator (uPA) Biomarker Activity (AID 2283038); conditions: primary human bronchial epithelial cells; actives raise or lower the signal
Outline: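 Using confluent primary human lung bronchial epithelial cultures, we dosed chemicals, waited 24 h, then ran a uPA ELISA, fitting bidirectionally against DMSO.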

[8] = read-out: Urokinase-type plasminogen activator receptor (uPAR), PLAUR (gene 5329); test: BSK_BE3C_uPAR: BioMAP Diversity Plus: BE3C Assay for Urokinase-type plasminogen activator receptor (uPAR) Biomarker Activity (AID 2283039); conditions: primary human bronchial epithelial cells; actives raise or lower the signal
Outline: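 A uPAR ELISA serves as the readout, taken 24 h after treating primary human bronchial epithelial cells. Responses in either direction are fitted against DMSO, which defines baseline activity.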

[9] = read-out: Interleukin-6 (IL6), IL6 (gene 3569); test: BSK_CASM3C_IL6: BioMAP Diversity Plus: CASM3C Assay for Interleukin-6 (IL6) Biomarker Activity for (AID 2283040); conditions: primary human coronary artery smooth muscle cells; actives raise or lower the signal
[10] = read-out: Tissue plasminogen activator (tPA), PLAT (gene 5327); test: BSK_BE3C_tPA: BioMAP Diversity Plus: BE3C Assay for Tissue plasminogen activator (tPA) Biomarker Activity (AID 2283041); conditions: primary human bronchial epithelial cells; actives raise or lower the signal
Outline: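 Bidirectional curve fitting relative to DMSO defined activity, with tPA detected by ELISA in chemically treated human bronchial epithelial primary cells at 24 hours.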

[11] = read-out: Interleukin-8 (IL8), CXCL8 (gene 3576); test: BSK_CASM3C_IL8: BioMAP Diversity Plus: CASM3C Assay for Interleukin-8 (IL8) Biomarker Activity (AID 2283042); conditions: primary human coronary artery smooth muscle cells; actives raise or lower the signal;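 note: IL-8 protein level quantified by ELISA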
[12] = read-out: Human Leukocyte Antigen - DR isotype (HLADR), HLA-DRA (gene 3122); test: BSK_CASM3C_HLADR: BioMAP Diversity Plus: CASM3C Assay for Human Leukocyte Antigen - DR isotype (HLADR) Biomarker Activity (AID 2283043); conditions: primary human coronary artery smooth muscle cells; actives raise or lower the signal;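 note: cell-surface HLA-DR protein level quantified by ELISA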
[13] = read-out: Macrophage colony-stimulating factor (MCSF), CSF1 (gene 1435); test: BSK_CASM3C_MCSF: BioMAP Diversity Plus: CASM3C Assay for Macrophage colony-stimulating factor (MCSF) Biomarker Activity (AID 2283044); conditions: primary human coronary artery smooth muscle cells; actives raise or lower the signal;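 note: M-CSF protein amount quantified by ELISA after 24 h exposure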
[14] = read-out: Low-density lipoprotein receptor (LDLR), LDLR (gene 3949); test: BSK_CASM3C_LDLR: BioMAP Diversity Plus: CASM3C Assay for Low-density lipoprotein receptor (LDLR) Biomarker Activity (AID 2283045); conditions: primary human coronary artery smooth muscle cells; actives raise or lower the signal;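 note: LDLR protein level on the cell surface quantified by ELISA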
[15] = read-out: Monocyte Chemoattractant Protein-1 (MCP1), CCL2 (gene 6347); test: BSK_CASM3C_MCP1: BioMAP Diversity Plus: CASM3C Assay for Monocyte Chemoattractant Protein-1 (MCP1) Biomarker Activity (AID 2283046); conditions: primary human coronary artery smooth muscle cells; actives raise or lower the signal;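 note: MCP-1 level quantified by ELISA 24 h after dosing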
[16] = BSK_CASM3C_Proliferation: Cell Proliferation Assessment in the BioMAP Diversity Plus: CASM3C Assay (AID 2283047); conditions: primary human coronary artery smooth muscle cells;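 note: sulforhodamine B total protein stain as relative cell number at 560 nm; sub-confluent cells exposed 48 h before staining; fitted both ways against DMSO so gain or loss of cell number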
[17] = read-out: Monokine induced gamma interferon (MIG), CXCL9 (gene 4283); test: BSK_CASM3C_MIG: BioMAP Diversity Plus: CASM3C Assay for Monokine induced gamma interferon (MIG) Biomarker Activity (AID 2283048); conditions: primary human coronary artery smooth muscle cells; actives raise or lower the signal;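 note: MIG protein level measured by ELISA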
[18] = read-out: serum amyloid A (SAA), SAA1 (gene 6288); test: BSK_CASM3C_SAA: BioMAP Diversity Plus: CASM3C Assay for serum amyloid A (SAA) Biomarker Activity (AID 2283049); conditions: primary human coronary artery smooth muscle cells; actives raise or lower the signal;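 note: SAA protein level quantified by ELISA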
[19] = BSK_CASM3C_SRB: Viability Assessment in the BioMAP Diversity Plus: CASM3C Assay (AID 2283050); conditions: primary human coronary artery smooth muscle cells;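 note: cells exposed to compound for 24 h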
[20] = read-out: Thrombomodulin, THBD (gene 7056); test: BSK_CASM3C_Thrombomodulin: BioMAP Diversity Plus: CASM3C Assay for Thrombomodulin Biomarker Activity (AID 2283051); conditions: primary human coronary artery smooth muscle cells; actives raise or lower the signal;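 note: thrombomodulin protein level measured by ELISA 24 h after dosing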

Measured: AC50

CCc1nn(C)c(C(=O)NCc2ccc(C(C)(C)C)cc2)c1Cl
active: [1] 18.3 µM | [2] 6.81 µM | [3] 25.7 µM | [4] 29.4 µM | [6] 31.9 µM | [7] 30.6 µM | [8] 27.3 µM | [10] 20 µM | [16] 14.4 µM | [20] 13.2 µM
inactive: [5] | [9] | [11] | [12] | [13] | [14] | [15] | [17] | [18] | [19]

CCOc1cc(Oc2ccc(C(F)(F)F)cc2Cl)ccc1[N+](=O)[O-]
active: [1] 9.39 µM | [16] 20 µM
inactive: all other assays above

CC(C)C1(C)N=C(c2nc3ccccc3cc2C(=O)O)NC1=O (centres undefined)
inactive: all assays above

CCCCNC(=O)OCC#CI
active: [1] 28.8 µM and 31.2 µM | [2] 25.1 µM and 21.8 µM | [3] 34 µM and 31.1 µM | [4] 37 µM and 31.3 µM | [5] 31.2 µM and 32.1 µM | [7] 32 µM and 30.6 µM | [8] 30 µM and 30.4 µM | [9] 32.3 µM and 36.3 µM | [10] 30 µM | [11] 36.6 µM | [12] 30.8 µM and 24.6 µM | [13] 26.4 µM and 15.8 µM | [15] 20.8 µM and 24.5 µM | [16] 6.91 µM and 7.15 µM | [17] 29.5 µM and 28.7 µM | [18] 14.8 µM and 14.3 µM | [19] 30.5 µM and 30.6 µM | [20] 4.72 µM and 36.3 µM
inactive: [10] | [14]

CCCC1COC(Cn2cncn2)(c2ccc(Cl)cc2Cl)O1 (centres undefined)
active: [20] 7.5 µM
not listed: [6]
inactive: all other assays above
